Rows were chosen to be rich in hits. Some 2.5% of all compounds tested hit in one or more screens of this group.
Pol eta inh: qHTS for Inhibitors of Polymerase Eta. Potency, µM (titrated, usually from 114 µM), inactives show at the highest dose activity change, negative = inhibition, actives largely listed as inhibitors. actives 1.2% (n = 390,000). recombinant Pol eta, fluorescent DNA replication assay; also: % is scaled to controls: 0 for no effect and ±100 for the full control effect
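Pol eta (10 nM) was preincubated with compounds for 15 min at room temperature, after which fluorescent replication substrate (50 nM final) was added to start the reaction. Fluorescence was read kinetically at 0 and 10 min.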
Pol iota inh: qHTS for Inhibitors of Polymerase Iota | DNA polymerase iota (Homo sapiens), Q9UNA4 | Pol iota fluorescent replication assay, 10 min | Potency, µM (doses to about 115 µM), inactives show at the highest dose activity, negative = inhibition, actives largely listed as inhibitors | actives 1% (n = 390,000)
Target sequence (Q9UNA4 whole entry, looked up): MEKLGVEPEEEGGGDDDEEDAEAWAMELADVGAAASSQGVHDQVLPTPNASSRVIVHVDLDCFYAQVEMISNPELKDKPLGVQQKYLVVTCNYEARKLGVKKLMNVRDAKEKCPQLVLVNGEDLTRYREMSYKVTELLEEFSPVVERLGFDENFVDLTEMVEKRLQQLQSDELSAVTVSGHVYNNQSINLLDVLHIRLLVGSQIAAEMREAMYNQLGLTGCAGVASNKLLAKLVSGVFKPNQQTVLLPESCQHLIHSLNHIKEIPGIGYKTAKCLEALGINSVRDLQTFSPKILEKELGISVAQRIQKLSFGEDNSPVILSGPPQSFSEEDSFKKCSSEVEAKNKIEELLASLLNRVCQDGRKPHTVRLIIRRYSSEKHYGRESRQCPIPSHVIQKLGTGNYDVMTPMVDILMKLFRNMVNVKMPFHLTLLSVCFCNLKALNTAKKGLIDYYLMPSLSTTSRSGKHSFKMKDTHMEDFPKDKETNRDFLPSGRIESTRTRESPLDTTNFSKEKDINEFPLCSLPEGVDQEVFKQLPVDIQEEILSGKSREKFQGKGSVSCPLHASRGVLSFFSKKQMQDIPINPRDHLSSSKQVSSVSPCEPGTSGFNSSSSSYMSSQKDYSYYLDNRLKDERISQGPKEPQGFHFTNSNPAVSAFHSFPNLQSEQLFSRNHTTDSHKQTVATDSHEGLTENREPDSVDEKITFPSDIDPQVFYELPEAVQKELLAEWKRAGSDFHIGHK
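Fluorescent replication assay read twice, at 0 min and 10 min after adding 50 nM (final) substrate. Enzyme (10 nM) and compounds were first incubated 15 min at room temperature; enzyme-free buffer wells were negative controls.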
POLK inh: qHTS for Inhibitors of Polymerase Kappa; DNA polymerase kappa (Homo sapiens), Q9UBT6; purified Pol kappa, fluorescent DNA synthesis assay, 10 min; Potency, µM (top dose mostly 107 µM), inactives show top-dose activity, negative = inhibition, most hits filed as inhibitors; actives 0.53% (n = 400,000); AID 588579, 2011; also: % is scaled to controls: 0 for no effect and ±100 for the full control effect
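Kinetic fluorescence readout at 0 and 10 min followed reaction start with substrate at 50 nM final. Beforehand, enzyme (10 nM Pol kappa) stood 15 min with compound at room temperature; buffer-only wells were negative controls.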
L3MBTL1 block: qHTS Assay for the Inhibitors of L3MBTL1; AID 485360, 2010; Potency, µM (highest dose often 57.1 µM), inactives show at the top dose activity, negative = inhibition, actives largely listed as inhibitors; actives 0.66% (n = 230,000); AlphaScreen L3MBTL1–H3K9me1 peptide binding; also: % is scaled to controls: 0 for no effect and ±100 for the full control effect; nearly all actives have a fitted effect of over 60% in size
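L3MBTL1 (50 nM) pre-complexed 30 min with biotinylated H3(1-15)K9me1 peptide (75 nM), then compounds added for 30 min at room temperature; AlphaScreen streptavidin donor/nickel chelate acceptor beads (10 ug/mL final) read after 30 min dark incubation.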
POLB inh: qHTS Assay for Inhibitors of DNA Polymerase Beta; Pol beta primer extension/strand displacement, fluorescence kinetic; actives 1.3% (n = 340,000); Potency, µM (titrated, usually from 114 µM), without a hit: at the highest dose activity change, negative = inhibition, most hits filed as inhibitors; P06746; also: % is scaled to controls: 0 for no effect and ±100 for the full control effect
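Preincubation: enzyme (10 nM) with compound, 15 min, RT. Reaction: substrate added to 50 nM final. Reads: 0 and 10 min. Analysis: normalized, Hill fit.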
WRN inhibitor: qHTS for Inhibitors of WRN Helicase; Bifunctional 3'-5' exonuclease/ATP-dependent helicase WRN (Homo sapiens), Q14191; WRN helicase unwinding, fluorescent forked duplex, kinetic; Potency, µM (series often up to 114 µM), for inactives: top-dose activity change, negative = inhibition, usual class: inhibitors; AID 651768, 2012; actives 0.46% (n = 360,000); also: % is scaled to controls: 0 for no effect and ±100 for the full control effect; nearly all actives have a fitted effect of over 55% in size
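Kinetic fluorescence helicase assay: unwinding of a quenched forked DNA duplex (100 nM final) with 2 mM ATP final raises red fluorescence (525/598 nm). Compounds sat 15 min at room temperature with 20 nM WRN beforehand.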
* marks the source's active call; other numbers are inactive results; ? = inconclusive; nt = not tested or not shown; [ ] = dose if it differs, or a comment. Calls follow the shape of the dose curve; as a rule, active = well fitted curve in the direction sought with a large enough effect; inconclusive = small, poorly fitted or top-dose-only effect, or another doubt; inactive = no such curve, though single readings can be large; an effect the other way counts as inactive or inconclusive. Potency is read from the fitted curve at half-maximal effect.

SMILES | Pol eta inh | Pol iota inh | POLK inh | L3MBTL1 block | POLB inh | WRN inhibitor
CN(C)c1ccc(/C=C(\C#N)C(=O)Nc2nc3c(s2)CCN(Cc2ccccc2)C3)cc1 | ? | 20µM* | -3% | nt | 10% | -26%
Cc1ccc(-n2nc3c(N4CCC(C(=O)NCc5ccc(C)o5)CC4)nnc(C)c3c2C)cc1 | -17% | ? | 7% | nt | 0.4µM* | 96%
CCN1/C(=C/c2cc[n+](CCCS(=O)(=O)[O-])c3ccccc23)Sc2ccccc21 | -5% | ? | -12% | -23% | ? | -13%
CCC(c1ccccc1)C(CC)c1cc(O)c(O)c(O)c1 (stereo not drawn) | -21% | ? | -5% | nt | nt | 45µM*
Cc1cc(O)c(C(C)C)cc1N=Cc1ccc([N+](=O)[O-])cc1 | -20% | 10µM* | -4% | nt | nt | ?
O=C(COC(=O)CCC(=O)c1ccc(F)cc1)NCc1ccc(Cl)cc1 | -6% | -9% | -11% | -1% | nt | -5%
Cc1ccc(Oc2ccc3c(c2)C(=O)N(c2ccc(S(=O)(=O)Nc4nccs4)cc2)C3=O)cc1 | 89µM* | ? | -45% | -21% | -9% | ?
CN(C(=O)CSc1nc(O)cc(=O)n1C1CCCC1)c1ccccc1 | -19% | 14% | -2% | 3% | -15% | -2%
COc1ccc(C2=Nn3c(nnc3-c3ccco3)SC2)cc1 | -8% | -4% | 5% | nt | -1% | -5%
CCCN1CCN(C(=O)CN2C(=O)COc3ccc(S(=O)(=O)N(CC)CC)cc32)CC1 | -8% | -10% | 12% | nt | 41% | 0%
COC(=O)c1ccc(C2c3c(-c4ccc(Br)cc4)n[nH]c3C(=O)N2c2ccc(Cl)cc2)cc1 (stereo not drawn) | -27% | ? | -24% | nt | ? | nt
CNC(=O)CSc1nc2nn(-c3ccccc3)c(=O)c-2c2n1CCCCC2 | -7% | -14%[58.9 µM] | 0% | 9% | 36% | -12%
COc1ccc(OC)c(S(=O)(=O)NCCCN2CCCC2=O)c1 | -13% | 59% | -2% | nt | 42% | 0%
CC(=O)c1ccc(NC(=O)c2ccc3nc(-c4ccco4)c(-c4ccco4)nc3c2)cc1 | 2.8µM* | 3.2µM* | 7.9µM* | nt | 2.8µM* | 25µM*
CCc1nnc(NC(=O)c2nc(SCc3cccc(C)c3)ncc2Cl)s1 | -5% | -7% | -12% | nt | 29% | nt
CC(=O)c1ccc(NC(=O)CSc2ccc(-c3sc(C)nc3C)nn2)cc1 | -7% | ? | -18% | nt | 20µM* | 2%
COc1ccccc1C(=O)NNC(=O)c1ccc(Br)cc1 | -15% | 54% | 2% | 4% | 21% | -9%
Cc1onc(-c2ccccc2Cl)c1C(=O)NCCCc1ccccc1 | -14% | 7% | -9% | nt | -10% | -20%
C/C(=N\NC(=O)c1cccc(S(=O)(=O)N2CCOCC2)c1)c1ccc(C#N)cc1 | -1% | 19% | -6% | nt | 7% | -34%
C=CCc1cccc(/C=C/c2cc(=O)c3ccccc3[nH]2)c1O | ? | ? | -15% | -15% | 40µM* | -2%[11.6 µM]
O=C(CN1C(=O)S/C(=C\c2cc(Cl)c(O)c(Cl)c2)C1=O)Nc1ccccc1 | ? | ? | -18% | -5% | 13% | -3%[11.6 µM]
C#CCOCCOCCOCCNc1nc(N2CCN(C(=O)CCCCCCCCCCNC(=O)[C@H]([C@@H](C)CC)n3cc(CCCCCN)nn3)CC2)nc(N2CCN(C(=O)CCCCCCCCCCNC(=O)[C@@H]([C@H](C)O)n3cc(C)nn3)CC2)n1 | ? | ? | ? | -30% | nt | 56µM*
Cc1cc(C)n2nc(SCN3C(=O)c4ccccc4C3=O)nc2n1 | -17% | ? | -32% | -25% | 45µM* | -12%
Nc1nc(-c2ccccn2)nc(N)c1Cc1ccc(Cl)cc1Cl | -18% | 38% | -3% | 3.5µM* | 12% | 7%
Nc1nc(O)c(N=Nc2ccc(S(N)(=O)=O)cc2)c(=O)[nH]1 | -18% | 151% | -6% | nt | 0% | -6%
SMILES | Pol eta inh | Pol iota inh | POLK inh | L3MBTL1 block | POLB inh | WRN inhibitor
CCC(=O)OCCNc1cc(Sc2nc3ccccc3s2)c2nonc2c1[N+](=O)[O-] | -10% | ? | -26% | nt | 6% | -23%
CCCCCCCCCCCNC(=O)c1ccoc1C | ? | 6% | -18% | 1% | 4% | 50µM*
Cc1cccc(C)c1NC(=O)Cn1c(=O)n(Cc2ccc(C(=O)NCc3ccco3)cc2)c(=O)c2sccc21 | nt | 45µM* | -21% | nt | 45µM* | nt
C/C(=N/NC(=O)c1cc(-c2cccc([N+](=O)[O-])c2)n[nH]1)c1cccc(O)c1 | -6% | -25% | 3% | 4% | 21% | -1%
Cc1c(C(=O)O)cnc2c([N+](=O)[O-])cnn12 | ? | 60% | -33% | ? | ? | 79µM*
COc1ccc(S(=O)(=O)NCCSCc2ccco2)cc1OC | ? | 45µM* | -27% | nt | 40µM* | -2%[11.6 µM]
C#CCOCCOCCOCCNc1nc(N2CCN(C(=O)CCCCCCCCCCNC(=O)[C@H](CCCCN)n3cc(C)nn3)CC2)nc(N2CCN(C(=O)CCCCCCCCCCNC(=O)[C@@H]([C@H](C)CC)n3cc(CCCCCN)nn3)CC2)n1 | nt | nt | nt | -15% | nt | nt
CC(C)C[C@H](NC(=O)c1nc[nH]c1C(=O)NCCNC(=O)OC(C)(C)C)C(=O)CNCCNC(=O)c1[nH]cnc1C(=O)N[C@@H](C)C(=O)OC(C)(C)C | -12% | 29% | 4% | 2% | nt | -7%
CCNc1ncnc2[nH]ncc12 | -17% | 1% | -8% | nt | nt | 3%
COc1ccc(S(=O)(=O)NC(C)C(=O)NCc2ccncc2)cc1OC (stereo not drawn) | -16% | 89µM* | 1% | nt | 0% | 0%
CC1CC(C)CN(CCCNC(=O)CN2C(=O)c3cccnc3Oc3ccccc32)C1 (stereo not drawn) | -4% | -7% | -7% | nt | 8% | -5%
O=C(O)CCc1ccc(S(=O)(=O)Nc2ccccc2C(=O)NCCc2ccccc2)cc1 | 4% | 25% | 4% | nt | 7% | -5%
O=C(Nc1ccc2nc(SCC(=O)N3CCOCC3)sc2c1)c1cccc(F)c1 | -20% | 35% | -4% | nt | -25% | nt
CN1CCN(c2ncc3nc(-c4cccs4)c(=O)n(Cc4cccs4)c3n2)CC1 | nt | nt | -17%[60.1 µM] | nt | nt | nt
COc1ccc(-c2c(C)oc3cc(O)cc(O)c3c2=O)cc1OC | -12% | -2% | 0% | 5% | 6% | 1%
Clc1ccc(-c2ccc(-c3nn4c(-c5ccco5)nnc4s3)o2)cc1 | 79µM* | ? | -22% | nt | nt | ?
Cc1c(C(=O)N2CCN(c3ccccn3)CC2)cccc1[N+](=O)[O-] | -10% | 159% | -13% | nt | 26% | -4%
O=[N+]([O-])c1ccc(-c2csc(Nc3ccccc3)n2)cc1 | nt | 25% | 4% | nt | nt | nt
Cc1c(NC(=O)c2ccc3c(c2)C(=O)N(Cc2ccco2)C3=O)cccc1C(=O)O | 32µM* | ? | ? | nt | ? | -13%[11.6 µM]

High-throughput results as filed in PubChem.
